These results are taken from PubChem BioAssay (EPA / NIEHS).

In test [1] the target is Retinoic acid receptor RXR-alpha (Homo sapiens) (UniProt P19793). Nature of the test: ATG_RXRa_TRANS: Attagene TRANS-FACTORIAL HepG2 Assay for human Retinoid X Receptor alpha (RXRa) (AID 2283012; active = hit-call score of the fitted dose curve at least 0.9, where 1 is the maximum). A digest of the protocol:
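Chimeric NR-GAL4 trans-activation in HepG2, 24 h treatment; reporter transcripts quantified by fluorescence on capillary electrophoresis, analysed for upward change from DMSO.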

The target in test [2] is human Thyroid Receptor alpha (THRa1), THRA (gene 7067) (UniProt P10827). As to the kind of experiment: ATG_THRa1_TRANS: Attagene TRANS-FACTORIAL HepG2 Assay for human Thyroid Receptor alpha (THRa1) (AID 2283014; active = hit-call score of the fitted dose curve at least 0.9, where 1 is the maximum). The procedure, abridged:
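Measured here is mRNA from a GAL4-UAS reporter in transfected HepG2 cells carrying a Gal4-fused receptor, 24 h post-dose. DMSO served as negative control and baseline.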

For test [3], the target named is human Vitamin D Receptor (VDR), VDR (gene 7421) (UniProt P11473). Nature of the test: ATG_VDR_TRANS: Attagene TRANS-FACTORIAL HepG2 Assay for human Vitamin D Receptor (VDR) (AID 2283022; active = hit-call score of the fitted dose curve at least 0.9, where 1 is the maximum). The procedure, abridged: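 Multiplexed TRANS reporter in HepG2; 24 h treatment; reporter mRNA by RT-PCR plus capillary electrophoresis; upregulation scored relative to DMSO.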
Read-out in test [4]: E-selectin (Homo sapiens) (UniProt P16581)
Nature of the test: BSK_3C_Eselectin: BioMAP Diversity Plus: 3C Assay for Eselectin Biomarker Activity (AID 2283015).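 As to outcome: cell surface E-selectin protein quantified by ELISA 24 h after dosing.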 The note with it: primary human endothelial cells (HUVEC); actives raise or lower the signal. A digest of the protocol:
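Endpoint derived by bidirectional fitting against DMSO vehicle; signal is ELISA-detected E-selectin from primary HUVEC at 24 h post-dosing, with parallel SRB staining (0.1% SRB, 560 nm) flagging cytotoxicity.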

Read-out in test [5]: Interleukin-1 alpha (IL1a), IL1A (gene 3552)
Nature of the test: BSK_BE3C_IL1a: BioMAP Diversity Plus: BE3C Assay for Interleukin-1 alpha (IL1a) Biomarker Activity (AID 2283016). The note with it: primary human bronchial epithelial cells; actives raise or lower the signal. A digest of the protocol:
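Measured in human lung primary bronchial epithelial cells: IL-1a by ELISA at 24 h after dosing, with bidirectional fitting against DMSO.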

Read-out in test [6]: Monocyte Chemoattractant Protein-1 (MCP1), CCL2 (gene 6347)
As to the kind of experiment: BSK_3C_MCP1: BioMAP Diversity Plus: 3C Assay for Monocyte Chemoattractant Protein-1 (MCP1) Biomarker Activity (AID 2283017). The note with it: primary human endothelial cells (HUVEC); actives raise or lower the signal. A digest of the protocol:
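Using human vascular primary endothelium, researchers measured MCP-1 by ELISA 24 h after treatment, with DMSO serving as negative control for bidirectional fitting.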

Read-out in test [7]: Monocyte Chemoattractant Protein-1 (MCP1), CCL2 (gene 6347)
Nature of the test: BSK_4H_MCP1: BioMAP Diversity Plus: 4H Assay for Monocyte Chemoattractant Protein-1 (MCP1) Biomarker Activity (AID 2283018). The note with it: primary human endothelial cells (HUVEC); actives raise or lower the signal. A digest of the protocol: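 Primary human umbilical vein endothelium is exposed to chemical for 24 h before MCP-1 is assayed by ELISA. Concentration-response fitted bidirectionally relative to DMSO.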

Read-out in test [8]: Human Leukocyte Antigen - DR isotype (HLADR), HLA-DRA (gene 3122)
Nature of the test: BSK_3C_HLADR: BioMAP Diversity Plus: 3C Assay for Human Leukocyte Antigen - DR isotype (HLADR) Biomarker Activity (AID 2283019).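 As to outcome: ELISA of cell-surface HLA-DR on HUVEC 24 h after dosing.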 The note with it: primary human endothelial cells (HUVEC); actives raise or lower the signal. The procedure, abridged:
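Compound added to primary HUVEC cultures, 24 h incubation, then HLA-DR determined by ELISA; endpoint derived by bidirectional fitting relative to DMSO negative control.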

Read-out in test [9]: Interleukin-8 (IL8), CXCL8 (gene 3576)
As to the kind of experiment: BSK_3C_IL8: BioMAP Diversity Plus: 3C Assay for Interleukin-8 (IL8) Biomarker Activity (AID 2283020). The note with it: primary human endothelial cells (HUVEC); actives raise or lower the signal. A digest of the protocol: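 Using DMSO-treated wells as the baseline, bidirectional curve fitting was applied to ELISA-measured IL-8 from human umbilical vein endothelial cultures sampled 24 h after compound addition.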

Read-out in test [10]: Monokine induced gamma interferon (MIG), CXCL9 (gene 4283)
As to the kind of experiment: BSK_3C_MIG: BioMAP Diversity Plus: 3C Assay for Monokine induced gamma interferon (MIG) Biomarker Activity (AID 2283021). The note with it: primary human endothelial cells (HUVEC); actives raise or lower the signal. A digest of the protocol:
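ELISA-measured MIG in dosed HUVEC 3C cultures at 24 h, analysed by bidirectional fitting with DMSO defining baseline activity.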

Test [11] can be described thus: BSK_3C_SRB: Viability Assessment in the BioMAP Diversity Plus: 3C Assay (AID 2283023).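 Also: cells read 24 h after compound dosing; fitted both ways against DMSO so a hit may be signal rise or drop.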 The note with it: primary human endothelial cells (HUVEC). A digest of the protocol: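 Overt cytotoxicity is gauged in parallel confluent HUVEC cultures by SRB total-protein staining at the time of biomarker measurement, 24 h after dosing. Gain or loss of signal is fitted versus DMSO.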

Read-out in test [12]: Matrix Metallopeptidase 1 (MMP1), MMP1 (gene 4312)
As to the kind of experiment: BSK_BE3C_MMP1: BioMAP Diversity Plus: BE3C Assay for Matrix Metallopeptidase 1 (MMP1) Biomarker Activity (AID 2283024). The note with it: primary human bronchial epithelial cells; actives raise or lower the signal. The procedure, abridged:
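In this multiplexed primary-cell system, human bronchial epithelium received chemicals for 24 h before an ELISA for MMP1. Values reflect bidirectional fits normalised to the DMSO baseline.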

Read-out in test [13]: Pselectin, SELP (gene 6403)
Nature of the test: BSK_4H_Pselectin: BioMAP Diversity Plus: 4H Assay for Pselectin Biomarker Activity (AID 2283026). The note with it: primary human endothelial cells (HUVEC); actives raise or lower the signal. A digest of the protocol: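 Bidirectional fits against DMSO gave the endpoint. Cells: primary human umbilical vein endothelium, chemical-treated for 24 h before ELISA detection of P-selectin.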

A short description of test [14]: BSK_4H_SRB: Viability Assessment in the BioMAP Diversity Plus: 4H Assay (AID 2283027).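 Also: cells exposed to compound for 24 h before staining.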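 As to AC50: curves fitted both ways versus DMSO so AC50 may be loss or gain.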 The note with it: primary human endothelial cells (HUVEC). The procedure, abridged: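 HUVEC, 24 h post-dose; 10% TCA fix, 0.1% SRB stain, A560 nm. Total protein = overt cytotoxicity, parallel to biomarker read. Bidirectional fit vs DMSO baseline.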
The nature of test [15]: BSK_BE3C_SRB: Viability Assessment in the BioMAP Diversity Plus: BE3C Assay (AID 2283028). The note with it: primary human bronchial epithelial cells. A digest of the protocol: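 SRB total-protein staining (0.1%, after TCA fixation) of chemically dosed human bronchial epithelial primary cells at 24 h; DMSO serves as the negative control for bidirectional curve fitting.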

Read-out in test [16]: Urokinase-type plasminogen activator receptor (uPAR), PLAUR (gene 5329)
As to the kind of experiment: BSK_4H_uPAR: BioMAP Diversity Plus: 4H Assay for Urokinase-type plasminogen activator receptor (uPAR) Biomarker Activity (AID 2283030). The note with it: primary human endothelial cells (HUVEC); actives raise or lower the signal. A digest of the protocol:
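Endpoint derived via bidirectional curve fitting against DMSO baseline; readout was ELISA detection of uPAR on umbilical vein endothelial cells at 24 h post-treatment, with SRB-stained parallel cultures assessing cytotoxicity.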

Read-out in test [17]: Vascular endothelial growth factor receptor 2 (Homo sapiens) (UniProt P35968)
As to the kind of experiment: BSK_4H_VEGFRII: BioMAP Diversity Plus: 4H Assay for Vascular endothelial growth factor receptor 2 (VEGFR2) Biomarker Activity (AID 2283031).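 As to AC50: cell-surface VEGFR2 protein level quantified by ELISA.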 The note with it: primary human endothelial cells (HUVEC); actives raise or lower the signal. The procedure, abridged: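 In this multiplexed HUVEC system, biomarker ELISA was performed after 24 h chemical exposure. Parallel SRB staining (TCA fixation, 560 nm) tracked cytotoxicity; DMSO served as baseline.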

Read-out in test [18]: Human Leukocyte Antigen - DR isotype (HLADR), HLA-DRA (gene 3122)
Nature of the test: BSK_BE3C_HLADR: BioMAP Diversity Plus: BE3C Assay for Human Leukocyte Antigen - DR isotype (HLADR) Biomarker Activity (AID 2283032). The note with it: primary human bronchial epithelial cells; actives raise or lower the signal. A digest of the protocol: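 BioMAP BE3C format: human bronchial epithelium, 24 h compound treatment, ELISA detection of HLA-DR, with bidirectional analysis relative to DMSO.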

Read-out in test [19]: Vascular cell adhesion molecule 1 (VCAM1), VCAM1 (gene 7412)
Nature of the test: BSK_4H_VCAM1: BioMAP Diversity Plus: 4H Assay for Vascular cell adhesion molecule 1 (VCAM1) Biomarker Activity (AID 2283033).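 As to outcome: cell-surface VCAM-1 protein measured by ELISA.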 The note with it: primary human endothelial cells (HUVEC); actives raise or lower the signal. A digest of the protocol: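 In this human endothelial (HUVEC) system, biomarker ELISA was run 24 h after compound addition, and total protein in parallel wells was assessed by SRB at 560 nm; DMSO served as negative control.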

The target of test [20] is human Retinoid X Receptor beta (RXRb), RXRB (gene 6257) (UniProt P28702). As to the kind of experiment: ATG_RXRb_TRANS: Attagene TRANS-FACTORIAL HepG2 Assay for human Retinoid X Receptor beta (RXRb) (AID 2283013; active = hit-call score of the fitted dose curve at least 0.9, where 1 is the maximum). The procedure, abridged:
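After a 24 h incubation with test chemical, transfected HepG2 cells carrying NR-Gal4 fusions and GAL4-UAS reporter transcription units yield RNA whose reporter cDNA is FAM-labelled, HpaI-cut and sized by capillary electrophoresis; increases over DMSO are scored.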

SMILES strings stand for the structures. Records with an inconclusive call do not appear. Calls of active or inactive are those of the source. The calls were made as follows, unless noted: active = hit-call score of the fitted dose curve at least 0.9, where 1 is the maximum; inactive = score below 0.9.

Broadly, the AC50 is the midpoint of the concentration-response curve, whichever way the signal moves.

Chain of Retinoic acid receptor RXR-alpha (Homo sapiens) (P19793 whole entry, looked up, the tested form may be a part): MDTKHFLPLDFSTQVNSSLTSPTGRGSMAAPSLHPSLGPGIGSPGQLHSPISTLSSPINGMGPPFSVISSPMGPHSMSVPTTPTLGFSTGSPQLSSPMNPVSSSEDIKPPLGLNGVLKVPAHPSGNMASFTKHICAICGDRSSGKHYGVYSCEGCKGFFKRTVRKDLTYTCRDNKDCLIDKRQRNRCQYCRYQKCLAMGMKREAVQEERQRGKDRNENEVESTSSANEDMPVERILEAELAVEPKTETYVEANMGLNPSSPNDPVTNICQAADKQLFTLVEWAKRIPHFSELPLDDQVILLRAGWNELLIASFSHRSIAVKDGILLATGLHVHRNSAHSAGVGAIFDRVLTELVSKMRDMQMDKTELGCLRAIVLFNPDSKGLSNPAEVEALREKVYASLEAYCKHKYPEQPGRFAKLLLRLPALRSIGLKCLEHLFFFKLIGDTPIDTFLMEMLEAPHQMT
Chain of human Vitamin D Receptor (VDR), VDR (gene 7421) (P11473 whole entry, looked up): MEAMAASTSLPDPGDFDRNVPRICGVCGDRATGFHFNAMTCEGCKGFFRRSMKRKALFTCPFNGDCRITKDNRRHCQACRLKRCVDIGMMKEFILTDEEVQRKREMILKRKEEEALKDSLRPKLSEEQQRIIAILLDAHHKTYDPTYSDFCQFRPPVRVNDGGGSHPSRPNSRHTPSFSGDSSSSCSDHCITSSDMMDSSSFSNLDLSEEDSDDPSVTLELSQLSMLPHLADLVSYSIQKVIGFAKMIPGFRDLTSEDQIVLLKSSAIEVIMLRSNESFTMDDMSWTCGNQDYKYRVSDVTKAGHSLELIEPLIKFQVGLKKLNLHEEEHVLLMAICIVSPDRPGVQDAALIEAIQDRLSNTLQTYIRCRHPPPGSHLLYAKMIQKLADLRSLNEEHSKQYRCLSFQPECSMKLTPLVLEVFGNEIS
Chain of human Thyroid Receptor alpha (THRa1), THRA (gene 7067) (P10827 whole entry, looked up, the tested form may be a part): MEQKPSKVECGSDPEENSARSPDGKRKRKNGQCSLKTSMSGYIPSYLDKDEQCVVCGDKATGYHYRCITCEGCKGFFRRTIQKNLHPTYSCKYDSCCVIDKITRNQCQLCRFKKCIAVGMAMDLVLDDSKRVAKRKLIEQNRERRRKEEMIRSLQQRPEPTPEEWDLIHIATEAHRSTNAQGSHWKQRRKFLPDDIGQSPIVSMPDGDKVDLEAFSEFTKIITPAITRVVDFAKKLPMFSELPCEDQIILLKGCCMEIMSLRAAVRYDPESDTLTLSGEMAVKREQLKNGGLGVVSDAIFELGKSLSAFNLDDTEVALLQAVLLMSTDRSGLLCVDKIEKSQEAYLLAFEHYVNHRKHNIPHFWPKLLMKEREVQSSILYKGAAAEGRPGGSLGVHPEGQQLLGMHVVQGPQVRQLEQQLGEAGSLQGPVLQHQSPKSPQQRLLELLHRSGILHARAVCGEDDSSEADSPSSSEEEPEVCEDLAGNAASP
Chain of human Retinoid X Receptor beta (RXRb), RXRB (gene 6257) (P28702 whole entry, looked up, the tested form may be a part): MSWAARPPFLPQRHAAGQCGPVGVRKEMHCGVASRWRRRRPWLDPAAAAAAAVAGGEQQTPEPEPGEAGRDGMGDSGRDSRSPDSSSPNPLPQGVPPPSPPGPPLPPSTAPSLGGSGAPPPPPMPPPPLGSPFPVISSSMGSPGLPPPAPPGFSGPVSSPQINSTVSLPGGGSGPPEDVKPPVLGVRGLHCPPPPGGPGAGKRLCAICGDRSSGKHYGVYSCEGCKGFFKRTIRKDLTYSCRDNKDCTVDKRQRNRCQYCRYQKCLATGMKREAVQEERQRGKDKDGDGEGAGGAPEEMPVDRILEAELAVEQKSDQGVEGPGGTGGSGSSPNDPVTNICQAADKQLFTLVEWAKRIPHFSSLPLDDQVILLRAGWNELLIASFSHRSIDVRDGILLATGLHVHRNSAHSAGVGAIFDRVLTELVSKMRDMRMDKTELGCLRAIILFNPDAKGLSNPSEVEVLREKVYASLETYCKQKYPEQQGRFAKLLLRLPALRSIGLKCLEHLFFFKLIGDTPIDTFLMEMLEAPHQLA
Chain of E-selectin (Homo sapiens) (P16581 whole entry, looked up): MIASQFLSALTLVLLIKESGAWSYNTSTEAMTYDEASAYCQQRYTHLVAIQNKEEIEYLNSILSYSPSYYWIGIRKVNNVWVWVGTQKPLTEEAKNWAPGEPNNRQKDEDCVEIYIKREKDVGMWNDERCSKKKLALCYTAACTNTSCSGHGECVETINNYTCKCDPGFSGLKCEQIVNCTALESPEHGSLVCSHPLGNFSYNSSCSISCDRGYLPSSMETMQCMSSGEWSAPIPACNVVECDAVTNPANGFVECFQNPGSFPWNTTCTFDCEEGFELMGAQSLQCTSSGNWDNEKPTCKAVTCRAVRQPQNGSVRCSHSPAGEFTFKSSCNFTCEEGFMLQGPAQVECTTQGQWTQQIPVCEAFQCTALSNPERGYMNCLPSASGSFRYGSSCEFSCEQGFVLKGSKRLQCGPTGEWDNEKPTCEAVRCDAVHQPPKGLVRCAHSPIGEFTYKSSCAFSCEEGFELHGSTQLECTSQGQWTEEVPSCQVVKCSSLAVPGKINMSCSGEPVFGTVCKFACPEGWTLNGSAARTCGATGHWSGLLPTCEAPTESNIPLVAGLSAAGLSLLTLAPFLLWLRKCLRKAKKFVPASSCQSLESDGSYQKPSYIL

As for `CC(C)=CCC[C@H](C)CCO`, the call in test [1] and in test [2] was inactive.

As for `Cc1ccccc1C`, the compound was called inactive in test [1] and in [2].

Turning to `Nc1ccc(-c2ccc(F)cc2)cc1`, the compound was classed as inactive in [1] and in [2].

Regarding `O=C(Nc1cccc(C(F)(F)F)c1)c1cc(Br)cc(Br)c1O`, the outcome in test [1], in test [2] and in test [3] was inactive.

Turning to `CC(C)(C)C(=O)CCc1ccc(Cl)cc1`, the call in test [1], in [2] and in [3] was inactive.

As to `O=Nc1ccc(O)cc1`, the call in test [1], in test [2], in [4], in test [5], in test [6] and in [7] was inactive. Moreover, the result in test [8], in test [9], in test [10], in test [11], in test [12] and in [13] was inactive. For the same compound, the result in [14], in [15], in test [16], in test [17], in [18] and in test [19] was inactive.

As to `COC(=O)/C=C\C(=O)O`, in test [20], the call was inactive.

On to `CCCCCCCCO[C@@H]1O[C@H](CO)[C@@H](O)[C@H](O)[C@H]1O`, for which the result in test [1], in test [2] and in [3] was inactive.

For the compound `CC(C)COC(=O)C=Cc1ccccc1`, the outcome in test [1], in [2] and in test [3] was inactive.

For the compound `CCCCC(CC)COC(=O)c1ccccc1O` (stereo not drawn), the compound was classed as inactive in [1], in [5], in test [10], in [12], in test [15] and in test [16]. In addition, the outcome in [18] was inactive. Also, the AC50 in [4] is 10 µM (active); in test [6] it was 15.9 µM (active); in [7], 16.2 µM (active); in test [8], 18.1 µM (active); in test [9], 10 µM (active); in [11] it was 15.7 µM (active). Also, the half-maximal activity concentration (AC50) in test [13] was 16.2 µM (active); in test [14], 18.2 µM (active); in test [17], 18.8 µM (active); in [19] it was 14.9 µM (active).

Regarding `CCCCCCC1(C)CCC(=O)O1` (stereo not drawn), the outcome in [20] was inactive.

Regarding `O=S(=O)(O)c1ccc2cc(O)c(S(=O)(=O)O)cc2c1`, the call in [20] was inactive.

Regarding `C[Si](C)(CCCN)O[Si](C)(C)CCCN`, the outcome in test [1] and in [3] was inactive.
